HCV inhibitor – qHTS Assay for Inhibitors of Hepatitis C Virus (HCV) | Huh7.5.1 HCVcc-Cre infection, luciferase reporter, 44 h | Potency, µM (highest dose often 41.8 µM), without a hit: top-dose activity change, negative = inhibition, actives largely listed as inhibitors | 340,000 tested, 3.4% active; also: potency is read from the fitted curve at half-maximal effect; % is scaled to controls: 0 for no effect and ±100 for the full control effect
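Cells (1,000/well) were plated 4 h before compound, then infected with HCVcc-Cre virus (~0.5 moi). After 44 h further culture, infection was read as luciferase luminescence following a 15 min substrate incubation at room temperature.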
Shiga toxin inh – A qHTS for Small Molecule Inhibitors of Shiga Toxin. Vero cells, Shiga toxin protein synthesis inhibition reporter. inhibition, % at 38.7 µM. 290,000 tested, 9.2% active. AID 2315, 2010; in the data active = inhibition mostly above about 28%, no sharp cut-off; inactive = mostly below about 43%; also: 0% is about no effect
Cycloheximide cs – Cycloheximide Counterscreen for Small Molecule Inhibitors of Shiga Toxin. cell reporter, cycloheximide protein synthesis inhibition counterscreen. max response, %. 300,000 tested, 12% active; in the data active = max response mostly above about 13%, no sharp cut-off; inactive = mostly below about 14%; also: read at 38.3 µM for the half of the compounds with a filed dose; 0% is about no effect
Pf growth 48h – Primary qHTS for delayed death inhibitors of the malarial parasite plastid, 48 hour incubation. P. falciparum luciferase growth in erythrocytes, 48 h. Potency, µM (doses to about 28.7 µM), for inactives: at the highest dose activity change, negative = inhibition, most hits filed as inhibitors. 310,000 tested, 5.9% active. AID 504832, 2011; also: potency is read from the fitted curve at half-maximal effect; % is scaled to controls: 0 for no effect and ±100 for the full control effect
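Growth was read as firefly luciferase luminescence after a 48 h, 37 C, 5% CO2 exposure of compounds to reporter-bearing P. falciparum cultures (0.1% parasitemia, 2% hematocrit final) in Albumax-supplemented RPMI 1640.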
HCMV inh – qHTS Assay for inhibitors of the human cytomegalovirus (HCMV); 410,000 tested, 4.5% active; AID 1259415, 2018; activity change, negative = inhibition, % at 57.5 µM; HFF cells, HCMV-luciferase reporter, 72 h; stronger effect = lower value; in the data active = activity change below about -60%; inconclusive = no clear call, values can overlap the other calls; inactive = above about -39%; also: % is scaled to controls: 0 for no effect and ±100 for the full control effect
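Steps: HFFs plated, 16 h 37C; compounds added; HCMV-luciferase added to MOI 1 PFU/cell; 72 h 37C; OneGlo reagent, 5 min room temperature; luminescence read, normalized to controls.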
Pf growth 96h – Primary qHTS for delayed death inhibitors of the malarial parasite plastid, 96 hour incubation. Potency, µM (series often up to 28.7 µM), for the others: at the highest dose activity change, negative = inhibition, most hits filed as inhibitors. 320,000 tested, 6.9% active. P. falciparum luciferase reporter growth, 96 h; also: potency is read from the fitted curve at half-maximal effect; % is scaled to controls: 0 for no effect and ±100 for the full control effect
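96 h incubation, 37 C, 5% CO2, of luciferase-reporter P. falciparum-infected RBCs (2% hematocrit, 0.05% parasitemia final) with test compounds; endpoint luminescence.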
* = called active by the depositor; i = inactive; ? = inconclusive; · = not tested or not shown; + = active, no number; [ ] = dose if it differs, or a comment. An excerpt weighted towards active compounds, which were near 21% of everything screened. Unless noted, calls follow the shape of the dose curve; as a rule, active = well fitted inhibition curve with a large enough effect; inconclusive = small, poorly fitted or top-dose-only effect, or another doubt; inactive = no such curve, though single readings can be large or run the other way.

SMILES	HCV inhibitor	Shiga toxin inh	Cycloheximide cs	Pf growth 48h	HCMV inh	Pf growth 96h
Oc1ccc(N=Nc2ccc(Br)cc2)c(O)c1	-14.7%	84.3*	48.0*	?	12.5	1.85µM*
CC(C)N(CCNC(=O)COc1ccc2oc3c(c2c1)CCCC3)C(C)C	12.6µM*	-29.2	1.0	-8.3%	-20.2	-13.5%
CCOC(=O)N1CCN(c2nc(-c3ccc(OC)cc3)no2)CC1	12.6µM*	62.0*	26.0*	0.0%	?	20.8%
COc1ccccc1NC(=O)C1CCN(c2ncnc3c2nc2n3CCCCC2)CC1	?	22.1	15.1	?	-4.2	10.4µM*
CC(C)[C@@H]1CN=C(N)N1C[C@@H]1CCCN1C[C@H](C)N1C[C@@H](Cc2ccccc2)N(CCc2ccc(Cl)c(Cl)c2)C1=N	0.562µM*	·	·	·	·	·
Cc1cc(C)cc(-n2c(SC(C)C(=O)NCc3ccc4c(c3)OCO4)nc3ccccc3c2=O)c1 (stereo unspecified)	?	13.3	1.5	13.1µM*	-27.4	0.0%
CC(OC(=O)C1=COCCO1)C(=O)Nc1cc(S(=O)(=O)N2CCCCC2)ccc1Cl (stereo unspecified)	-8.9%	-6.8	-1.5	-4.4%	-17.3	?
CCCCN(CC)CCCNC(=O)CCN1N=C(c2ccc(OC)cc2)CCC1=O	·	·	·	·	-29.3	·
CN(/N=C/c1ccc(O)cc1O)c1ncc(C(F)(F)F)cc1Cl	-27.8%	43.6	2.8	41.2%	-74.4*	-2.2%
OCCNC(=S)Nc1cccc(Cl)c1Cl	10.0%	2.5	1.9	9.3%	2.1	-5.1%
CN1Cc2c(N3CCOCC3)nc3sc(C#N)c(N)c3c2CC1(C)C	-8.5%	-7.7	-2.0	?	31.7	?
CC(=O)NC1=NN(C(C)=O)C(C)(c2ccc3ccccc3c2)S1 (stereo unspecified)	-3.1%	-5.8	-3.3	2.94µM*	39.6	68.8%
O=C1c2ccccc2-c2onc3ccc(N4CCCC4)c1c23	-15.4%	11.5	-5.6	9.28µM*	?	39.2%
O=C(CSc1nc2ccc(Cl)cc2[nH]1)c1ccc2c(c1)OCO2	8.7%	11.0	17.1	11.7µM*	-35.9	13.1µM*
O=C(NN=C1CCCC1)c1n[nH]c2c1CCCC2	8.6%	59.0*	31.7*	49.9%	-37.8	1.3%
CCCC(=O)Nc1ccc2c(c1)C(=O)NC2=O	8.5%	13.6	-2.2	14.9%	?	32.7%
O=C1CC2(CCCCCC2)Oc2ccc(Cl)cc21	11.4%	·	·	·	-28.9	·
COCCCN(C(=O)CC1OC(=O)c2ccccc21)c1c(N)n(Cc2ccccc2)c(=O)[nH]c1=O (stereo unspecified)	-2.5%	-8.7	-1.3	14.3%	22.0	?
c1ccc(Nc2c3c(nc4ncnn24)CCC3)cc1	7.9%	-10.2	-9.0	-5.3%	29.7	11.7µM*
COc1cc(CN(C(=O)COc2ccccc2)c2ccccn2)cc(OC)c1OC	·	·	·	·	-4.2	·
COc1cc(S(=O)(=O)Nc2cccc3cn[nH]c23)c(OC)cc1C	-2.5%	-21.7	-4.2	10.4µM*	-5.1	2.94µM*
N#Cc1c(C(F)(F)F)cc(-c2ccccc2)nc1SCCN1CCOCC1	7.94µM*	-11.1	-2.2	?	111.7	-43.0%
Cc1ccc(C(=O)NC(=S)Nc2ccc(-c3ccc(CO)o3)cc2)cc1	?	50.7	29.1	-10.7%	?	34.0%
CCOc1ccc(OCC)c(NC(=O)c2[nH]c(C)c(C(C)=O)c2C)c1	-25.6%	69.2	2.2	-3.9%	1.1	6.2%
COc1ccc(Cl)cc1NC(=O)CN(C)C(=O)c1cccc(-n2cnnn2)c1	20.9%	·	·	-21.1%	9.5	-6.5%
SMILES	HCV inhibitor	Shiga toxin inh	Cycloheximide cs	Pf growth 48h	HCMV inh	Pf growth 96h
COc1cccc(/C=C2\CCCCC2=O)c1	25.3%	38.5	15.5*	-6.6%	?	-1.9%
Cc1cc(Br)cn2c(Cc3ccccc3C(F)(F)F)c(-c3ccco3)nc12	·	·	·	·	7.0	·
CCN(CC)C(=O)CSc1nc(-c2ccccc2F)nc2c1Cc1c(CO)cnc(C)c1O2	·	·	·	·	-5.0	·
O=C(/C=C/c1ccc(Br)o1)NCc1ccccc1	-2.6%	16.8	-0.7	0.8%	0.0	19.3%
Cc1cccc(N(C)c2nc3ccccc3c3nnc(C)n23)c1	·	·	·	·	0.0	·
CC(C)C(=O)Nc1ccc(-c2csc(-c3ccccc3)n2)cc1	?	81.2*	60.9*	48.5%	-20.4	125.6%
